The record followed here is PubChem BioAssay.

Assay [1] addresses Adenosylmethionine-8-amino-7-oxononanoate aminotransferase (Mycobacterium tuberculosis (strain ATCC 25618 / H37Rv)) (UniProt P9WQ81). The assay is described as follows: inhibition of purified M. tuberculosis BioA – biochemical, plate reader, cherry-pick samples, dose response (AID 651683).
Assay [2] in a line: Cryptococcus neoformans growth inhibition, dose response, Alamar Blue, cherry-picks (AID 686998;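 active means falling signal with fitted half-maximal potency no higher than twice the top valid tested dose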). (In general: Resazurin is reduced to fluorescent resorufin, in cell work by metabolically active cells.)
A short description of assay [3]: inducers of Cryptococcus neoformans cell lysis, dose response, AK release luminescence, cherry-picks (AID 687000;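 active means fitted dose curve reaches 40% lysis signal rise at or below the highest valid concentration tested for that sample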;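 further: luminescent detection of adenylate kinase leaking from lysed yeast; 0% = median neutral control signal and 100% = double that signal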).
Assay [4] can be described thus: HepG2 cell cytotoxicity, dose response, cytotoxicity control, cherry-picks, set 2 (AID 687002;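 active means a dose-response fit showing signal loss, with half-maximal concentration no higher than twice the top tested dose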).
A short description of assay [5]: HepG2 liver cancer cell viability effects, profiling panel, resazurin fluorescence, 24 h, PK04 Diversity Set (AID 1172). As to conditions: higher = more signal.
Assay [6] is described as follows: basal S. cerevisiae growth modulation, no modifier, primary screen, OD600, strain BY4716, 24 h, basal condition (AID 1173). The conditions noted are these: OD600, 24 h; higher = more signal, called active from +8 up or from −8 down unless noted.
Assay [7] is described as follows: MM1S myeloma cell viability, profiling panel, resazurin fluorescence, basal, 24 h, PK04 Diversity Set (AID 1174).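 Further: MM1S multiple myeloma cell line.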 As to conditions: higher = more signal, called active from +8 up or from −8 down unless noted.
Assay [8] concerns the target Dihydroorotate dehydrogenase (quinone), mitochondrial (Plasmodium falciparum (isolate 3D7)) (UniProt Q08210). The assay is described as follows: PfDHODH enzyme inhibitors, primary screen, biochemical, C-terminal His tag, absorbance 600 nm (AID 1175).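 Further: recombinant parasite enzyme with a five histidine tag at its C terminus.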 As to conditions: DCIP absorbance 600 nm; higher = more signal, called active from +8 up or from −8 down unless noted.
Assay [9] can be described thus: P. aeruginosa biofilm formation inhibitors, primary screen, strain PAO1, LB-PBS medium, absorbance 600 nm (AID 1176). The conditions noted are these: P. aeruginosa PAO1 growth/biofilm, A600, 12 h; higher = more signal.
Assay [10] is described as follows: S. cerevisiae RM11-1a growth modifiers, primary screen, strain RM11-1a, OD600, basal, 24 h (AID 1177).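 Further: cultures grown under basal conditions with no added stressor.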 The conditions noted are these: OD600, 24 h; higher = more signal, called active from +8 up or from −8 down unless noted.
Assay [11] can be described thus: E. coli acrAB mutant growth effects, primary screen, E. coli filamentation inducers, strain DRC39, OD650, 24 h (AID 1178).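 Further: growth measured as culture turbidity by optical density at 650 nm.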 As to conditions: higher = more signal, called active from +8 up or from −8 down unless noted.
A short description of assay [12]: E. coli acrAB mutant growth effects, primary screen, E. coli filamentation inducers, strain DRC39, OD650, 48 h (AID 1179).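 Further: screen aims at cell division blockers that make cells filament.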 The conditions noted are these: E. coli DRC39 delta-acrAB growth, higher = more signal, called active from +8 up or from −8 down unless noted.
A short description of assay [13]: RPMI8226 myeloma cell viability, profiling panel, resazurin fluorescence, basal, 24 h, PK04 Diversity Set (AID 1180).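 Further: RPMI8826 multiple myeloma cell line at 5000 cells per well.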 As to conditions: higher = more signal; RPMI8226 viability, resazurin fluorescence, 24 h unless noted.
The target in assay [14] is E3 ubiquitin-protein ligase XIAP (Homo sapiens) (UniProt P98170). The assay is described as follows: XIAP binders, primary screen, biophysical, small-molecule microarray, fluorescence 635 nm (AID 1181).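 Further: score merges 667 nm emission and signal to noise over triplicate slides.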 The conditions noted are these: small-molecule microarray binding, higher = more signal.
The test system of assay [15] is XIP peptide (Xip251-270) binding. The assay is described as follows: small-molecule binders of XIP peptide, primary screen, biochemical, small-molecule microarray, fluorescence 635/667 nm, 0.1 µg/mL protein (AID 1182). As to conditions: fluorescent protein binding, 635 nm; higher = more signal, called active from +8 up or from −8 down unless noted.
For the next assay, the system named is XIP peptide (Xip251-270). The assay is described as follows: small-molecule binders of XIP peptide, primary screen, biochemical, small-molecule microarray, fluorescence 635/667 nm, 0.5 µg/mL protein (AID 1183). The conditions noted are these: small-molecule microarray binding, fluorescence 635 nm; higher = more signal.
Assay [16] in a line: Plasmodium falciparum growth inhibition, primary screen, strain 3D7, DAPI fluorescence, 100 nL (AID 1184).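 Further: parasites grown inside human red blood cells in medium with human serum.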 The conditions noted are these: P. falciparum 3D7 growth, 3 d, higher = more signal.
Assay [17] concerns the target Homeobox protein Hox-A13 (Mus musculus) (UniProt Q62424). The assay can be described thus: inhibitors of HoxA13-DNA binding, primary screen, biochemical, fluorescence polarization, labeled oligonucleotide (AID 1185). As to conditions: 15 min; higher = more signal, called active from +8 up or from −8 down unless noted. In general terms: In fluorescence polarisation assays a small probe gives low polarisation when free and higher when bound to something large.

A short description of assay [18]: inhibitors of hydroxyurea-induced Chk1 phosphorylation, primary screen, imaging, HeLa, phospho-Chk1 antibody, percent positive cells (AID 1186). The conditions noted are these: hydroxyurea-induced phospho-Chk1 immunofluorescence imaging, higher = more signal.
A short description of assay [19]: inhibitors of hydroxyurea-induced Chk1 phosphorylation, primary screen, imaging, HeLa, phospho-Chk1 nuclear intensity (AID 1187). The conditions noted are these: hydroxyurea-induced phospho-Chk1 immunofluorescence imaging, higher = more signal.

“And” between values parts separate entries of the source, which are not always exact repeats. Equal values may be shown once. For some assays here: Results with a measured potency or affinity are listed apart. Records with an inconclusive call do not appear. The source made the active and inactive calls. Unless noted, how the calls were made is not given here.

Chain of Dihydroorotate dehydrogenase (quinone), mitochondrial (Plasmodium falciparum (isolate 3D7)) (Q08210 whole entry, looked up): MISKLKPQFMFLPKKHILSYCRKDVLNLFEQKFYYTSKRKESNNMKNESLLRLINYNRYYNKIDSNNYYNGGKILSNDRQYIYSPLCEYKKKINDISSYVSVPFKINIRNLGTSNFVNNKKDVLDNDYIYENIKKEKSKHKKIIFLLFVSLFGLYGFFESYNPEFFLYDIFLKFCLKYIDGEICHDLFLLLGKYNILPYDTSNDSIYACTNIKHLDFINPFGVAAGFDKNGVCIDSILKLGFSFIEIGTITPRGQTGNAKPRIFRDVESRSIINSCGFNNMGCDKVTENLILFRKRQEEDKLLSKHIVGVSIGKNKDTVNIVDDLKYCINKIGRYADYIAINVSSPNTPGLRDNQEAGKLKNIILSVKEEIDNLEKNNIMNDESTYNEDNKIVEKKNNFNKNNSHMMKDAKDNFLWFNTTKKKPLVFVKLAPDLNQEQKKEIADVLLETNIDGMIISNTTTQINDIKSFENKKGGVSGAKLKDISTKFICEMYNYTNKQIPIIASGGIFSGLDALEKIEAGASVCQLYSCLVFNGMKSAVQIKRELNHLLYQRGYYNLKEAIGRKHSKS
Chain of E3 ubiquitin-protein ligase XIAP (Homo sapiens) (P98170 whole entry, looked up): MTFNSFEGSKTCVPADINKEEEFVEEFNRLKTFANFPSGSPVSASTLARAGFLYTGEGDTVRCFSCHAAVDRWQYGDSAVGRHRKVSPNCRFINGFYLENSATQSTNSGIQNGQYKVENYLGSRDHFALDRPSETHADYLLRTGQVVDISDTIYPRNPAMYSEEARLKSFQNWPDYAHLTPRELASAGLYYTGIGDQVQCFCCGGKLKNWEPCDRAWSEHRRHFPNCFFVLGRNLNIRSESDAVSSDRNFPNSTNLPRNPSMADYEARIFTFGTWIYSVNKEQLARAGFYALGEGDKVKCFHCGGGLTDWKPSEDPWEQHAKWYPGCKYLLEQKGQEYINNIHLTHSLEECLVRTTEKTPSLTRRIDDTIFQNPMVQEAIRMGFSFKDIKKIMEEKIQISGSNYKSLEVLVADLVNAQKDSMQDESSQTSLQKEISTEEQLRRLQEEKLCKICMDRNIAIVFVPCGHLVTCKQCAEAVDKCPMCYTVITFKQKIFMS
Chain of Homeobox protein Hox-A13 (Mus musculus) (Q62424 whole entry, looked up): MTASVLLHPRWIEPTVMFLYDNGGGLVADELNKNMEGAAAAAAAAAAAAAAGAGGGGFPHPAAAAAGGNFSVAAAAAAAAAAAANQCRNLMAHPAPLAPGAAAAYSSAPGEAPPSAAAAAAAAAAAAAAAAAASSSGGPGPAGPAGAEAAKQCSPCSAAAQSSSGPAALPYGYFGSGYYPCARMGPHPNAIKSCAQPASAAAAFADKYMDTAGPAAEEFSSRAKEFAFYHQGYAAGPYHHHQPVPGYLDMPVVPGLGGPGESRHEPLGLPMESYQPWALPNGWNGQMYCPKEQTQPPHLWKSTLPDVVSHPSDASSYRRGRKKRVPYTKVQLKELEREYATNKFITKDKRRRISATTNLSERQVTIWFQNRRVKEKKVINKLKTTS
Chain of Adenosylmethionine-8-amino-7-oxononanoate aminotransferase (Mycobacterium tuberculosis (strain ATCC 25618 / H37Rv)) (P9WQ81 whole entry, looked up): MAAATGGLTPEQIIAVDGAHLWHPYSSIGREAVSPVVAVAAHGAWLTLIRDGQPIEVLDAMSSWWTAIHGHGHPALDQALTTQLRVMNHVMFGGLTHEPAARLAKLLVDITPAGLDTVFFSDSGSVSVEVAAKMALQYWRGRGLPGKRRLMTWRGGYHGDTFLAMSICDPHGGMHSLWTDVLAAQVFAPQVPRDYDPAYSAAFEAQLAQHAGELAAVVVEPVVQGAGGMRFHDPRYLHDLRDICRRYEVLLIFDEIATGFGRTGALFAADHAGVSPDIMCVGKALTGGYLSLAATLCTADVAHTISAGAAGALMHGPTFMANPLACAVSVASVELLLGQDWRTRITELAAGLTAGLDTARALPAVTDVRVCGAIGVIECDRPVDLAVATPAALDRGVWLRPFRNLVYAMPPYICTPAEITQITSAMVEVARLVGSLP

In the case of `Nc1cc(C(=O)O)ccc1Nc1ccccc1`, the compound was called inactive in assay [1].

Turning to `C[C@H]1CN([C@@H](C)CO)C(=O)CCCn2nncc2CO[C@H]1CN(C)C(=O)Oc1cccc2ccccc12`, the call in assay [2], in [3] and in [4] was inactive.

Turning to `CC(Oc1cc2oc(=O)c3c(c2cc1Cl)CCC3)C(=O)NCc1cccnc1` (centres undefined), the compound was classed as inactive in assay [1].

Take `C=C(CC1(CNP(=O)(c2ccccc2)c2ccccc2)CC1)c1ccccc1`: the z-score in assay [5] was -0.101; in assay [6], 0.736 (inactive); in assay [7] it was -0.342 (inactive); in assay [9] it was 0.0944 (inactive); in [10], 0.389 (inactive); in assay [11], -0.174 (inactive). Besides, the z-score was 0.249 (inactive) in assay [12]; -0.34 in assay [13]; -0.176 in [16]; -2.28 (inactive) in assay [17]; -0.462 (inactive) in assay [18]; -0.427 (inactive) in [19]. The composite z-score in assay [8] was 0.271 (inactive); in [14] it was -0.177; in assay [15] it was 1.26 (inactive); with XIP peptide (Xip251-270), 0.651.

As for `O=C(C[C@H]1C[C@H]2c3cc(NC(=O)c4cccnc4)ccc3O[C@H]2[C@H](CO)O1)NCc1ccccn1`, in [1], the compound was called inactive.

`CC(=O)OC1(C)CC(C)C(=O)C(C(O)CC2CC(=O)NC(=O)C2)C1` (centres undefined): the result in [3] and in [4] was inactive.

In the case of `O=C(c1ccncc1)N1CC[C@@H]2[C@@H](CO)Nc3ccc(Br)cc3[C@@H]21`, in assay [1], the compound was classed as inactive.

For `CN1c2ccc(-c3cccc(F)c3)cc2[C@@H]2[C@@H](CCN2C(=O)c2ccncc2)[C@H]1CO`, the result in [1] was inactive.

Turning to `CC1N(P(=O)(c2ccccc2)c2ccccc2)CC(O)(c2ccccc2)CC12CC2` (centres undefined), the z-score was -0.964 and 0.138 in assay [5]; 2.47 (inactive) and 0.135 (inactive) in [6]; -1.13 (inactive) and -0.22 (inactive) in [7]; 0.495 (inactive) and 0.178 (inactive) in assay [9]; 1.23 (inactive) and -0.154 (inactive) in [10]; -0.611 (inactive) and -0.406 (inactive) in assay [11]. For the same compound, the z-score was 0.0506 (inactive) and -0.0402 (inactive) in [12]; -1.54 and 0.553 in [13]; 0.2 and -0.527 in [16]; -3.23 (inactive) and -3.55 (inactive) in assay [17]; 0.694 (inactive) and 0.475 (inactive) in [18]; 0.608 (inactive) and 0.341 (inactive) in assay [19]. Also, the composite z-score in [8] was 0.296 (inactive) and -0.264 (inactive); in assay [14] it was -0.193 and -0.25; in assay [15] it was 0.51 (inactive) and -0.0366 (inactive); in the assay with XIP peptide (Xip251-270), 0.547 and 0.382.

With `Cc1ccc(NCc2nnc(SCC(=O)N3CCc4ccccc43)n2C)cc1`, the call in assay [1] was inactive.

As for `COc1cc2c(cc1O)C=[N+](C)CC2`, the z-score in assay [5] is -0.365; in [6], 0.248 (inactive); in assay [7] it was -0.765 (inactive); in assay [9], 0.158 (inactive); in assay [10] it was -0.756 (inactive); in assay [11], 0.313 (inactive). In addition, the z-score in assay [12] was 1.42 (inactive); in [13] it was -0.383; in assay [16], -0.0765; in assay [17], -2.14 (inactive); in assay [18], -0.663 (inactive); in assay [19], -0.875 (inactive). Further, the composite z-score in assay [8] was -1.7 (inactive); in assay [14], 0.0613; in assay [15], -1.21 (inactive); with XIP peptide (Xip251-270) it was -0.417.

In the case of `O=c1[nH]c(CN2CC=C(c3ccccc3)CC2)nc2cc(C(F)(F)F)ccc12`, the compound was classed as inactive in assay [3] and in assay [4].

Consider `Cc1c(OC(C)C(=O)NCC2CCC(C(=O)O)CC2)ccc2c1oc(=O)c1ccccc12` (centres undefined), for which the result in assay [1] was inactive.

In the case of `C[C@@H]1CN([C@@H](C)CO)C(=O)CCCn2nncc2CO[C@H]1CN(C)C(=O)Oc1cccc2ccccc12`, the call in [2] and in assay [4] was inactive.

Consider `O=C(CN1C(=O)/C(=C/c2cccc(Br)c2)SC1=S)Nc1cccnc1`, for which the call in assay [1] was inactive.

For `CC[C@H](C)[C@@H]1NC(=O)CNC(=O)c2csc(n2)[C@H](C(C)(C)O)OC(=O)C(C)(C)[C@H](CCCC(C)(Cl)Cl)OC(=O)c2csc1n2`, the outcome in [4] was inactive.

Take `CCOc1ccc(-n2c(SCC(N)=O)nc3c(c2=O)SCC3)cc1`: in [1], the result was inactive.

With `CN1CCC(c2ccc(CO)cc2)=CC1c1cccs1` (centres undefined), the z-score in [5] is -0.792; in [6] it was -1.01 (inactive); in assay [7], -0.694 (inactive); in assay [9] it was -0.329 (inactive); in assay [10] it was 1.13 (inactive); in assay [11], -0.543 (inactive). Further, the z-score in assay [12] is -0.447 (inactive); in assay [13], -0.118; in [16], -1.99; in assay [17], -4.11 (inactive); in assay [18], 0.126 (inactive); in assay [19], -0.0255 (inactive). For the same compound, the composite z-score in assay [8] is 0.083 (inactive); in [14], 0.152; in [15], 0.219 (inactive); with XIP peptide (Xip251-270), 0.171.

`COc1ccccc1-c1cc(C(F)(F)F)nc(S(=O)(=O)CCCC(=O)O)n1`: the compound was classed as inactive in [1].

As to `Cc1ccc(S(=O)(=O)N(C)C)cc1NC(=O)CSc1nncs1`, in [1], the compound was called inactive.

Regarding `CCCc1cc2c(n1Cc1ccco1)C(C)C1CN(C(=O)c3ccccc3)C(C)(C(=O)OC)C21` (centres undefined), the z-score is -1.24 in assay [5]; -0.0767 (inactive) in assay [6]; -1.85 (inactive) in assay [7]; 1.9 (inactive) in assay [9]; 0.264 (inactive) in assay [10]; -1.25 (inactive) in [11]. Moreover, the z-score is -0.951 (inactive) in assay [12]; -1.3 in assay [13]; 0.0125 in assay [16]; -4.51 (inactive) in [17]; 0.586 (inactive) in [18]; 0.875 (inactive) in [19]. For the same compound, the composite z-score in [8] is -0.455 (inactive); in assay [14], 0.471; in [15], 1.32 (inactive); in the assay with XIP peptide (Xip251-270), 0.741.

Consider `N#Cc1ccc(-c2ccc3c(c2)[C@@H]2[C@@H](CCN2C(=O)c2ccc(F)cc2)[C@@H](CO)N3)cc1`, for which the call in [1] was inactive.

Regarding `CCOC(=O)[C@H]1CC=C2C(=O)Oc3ccccc3[C@@H]21`, the z-score was 0.867 in [5]; -10.4 (active) in [6]; -0.848 (inactive) in [7]; 0.381 (inactive) in [9]; -1.43 (inactive) in [10]; -0.475 (inactive) in assay [11]. Also, the z-score was -1.11 (inactive) in assay [12]; -0.575 in [13]; -0.654 in assay [16]; -2.72 (inactive) in [17]; 0.466 (inactive) in assay [18]; 0.0685 (inactive) in [19]. Moreover, the composite z-score in assay [8] was 0.188 (inactive); in [14], -0.0727; in assay [15] it was 0.23 (inactive); with XIP peptide (Xip251-270) it was 0.637.

Turning to `O=C(O)CSc1ncnc2scc(-c3ccc(Br)cc3)c12`, the compound was classed as inactive in [1].
